Out of some 67,000 compounds screened, about 300 (0.45%) showed an effect of 50% or more. For the sample, strong results were picked, then their nearest neighbours and some compounds at random.

This assay deals with Polyketide synthase Pks13 (Mycobacterium tuberculosis (strain ATCC 25618 / H37Rv)) (UniProt I6X8D2). Nature of the assay: Mycobacterium tuberculosis Polyketide synthase 13 Thioesterase (PKS13). Particulars: 30 µM. Format: functional. On the set-up: scale not given: in the data most compounds retested in dose-response had high values.
Sequence of Polyketide synthase Pks13 (Mycobacterium tuberculosis (strain ATCC 25618 / H37Rv)) (I6X8D2 whole entry): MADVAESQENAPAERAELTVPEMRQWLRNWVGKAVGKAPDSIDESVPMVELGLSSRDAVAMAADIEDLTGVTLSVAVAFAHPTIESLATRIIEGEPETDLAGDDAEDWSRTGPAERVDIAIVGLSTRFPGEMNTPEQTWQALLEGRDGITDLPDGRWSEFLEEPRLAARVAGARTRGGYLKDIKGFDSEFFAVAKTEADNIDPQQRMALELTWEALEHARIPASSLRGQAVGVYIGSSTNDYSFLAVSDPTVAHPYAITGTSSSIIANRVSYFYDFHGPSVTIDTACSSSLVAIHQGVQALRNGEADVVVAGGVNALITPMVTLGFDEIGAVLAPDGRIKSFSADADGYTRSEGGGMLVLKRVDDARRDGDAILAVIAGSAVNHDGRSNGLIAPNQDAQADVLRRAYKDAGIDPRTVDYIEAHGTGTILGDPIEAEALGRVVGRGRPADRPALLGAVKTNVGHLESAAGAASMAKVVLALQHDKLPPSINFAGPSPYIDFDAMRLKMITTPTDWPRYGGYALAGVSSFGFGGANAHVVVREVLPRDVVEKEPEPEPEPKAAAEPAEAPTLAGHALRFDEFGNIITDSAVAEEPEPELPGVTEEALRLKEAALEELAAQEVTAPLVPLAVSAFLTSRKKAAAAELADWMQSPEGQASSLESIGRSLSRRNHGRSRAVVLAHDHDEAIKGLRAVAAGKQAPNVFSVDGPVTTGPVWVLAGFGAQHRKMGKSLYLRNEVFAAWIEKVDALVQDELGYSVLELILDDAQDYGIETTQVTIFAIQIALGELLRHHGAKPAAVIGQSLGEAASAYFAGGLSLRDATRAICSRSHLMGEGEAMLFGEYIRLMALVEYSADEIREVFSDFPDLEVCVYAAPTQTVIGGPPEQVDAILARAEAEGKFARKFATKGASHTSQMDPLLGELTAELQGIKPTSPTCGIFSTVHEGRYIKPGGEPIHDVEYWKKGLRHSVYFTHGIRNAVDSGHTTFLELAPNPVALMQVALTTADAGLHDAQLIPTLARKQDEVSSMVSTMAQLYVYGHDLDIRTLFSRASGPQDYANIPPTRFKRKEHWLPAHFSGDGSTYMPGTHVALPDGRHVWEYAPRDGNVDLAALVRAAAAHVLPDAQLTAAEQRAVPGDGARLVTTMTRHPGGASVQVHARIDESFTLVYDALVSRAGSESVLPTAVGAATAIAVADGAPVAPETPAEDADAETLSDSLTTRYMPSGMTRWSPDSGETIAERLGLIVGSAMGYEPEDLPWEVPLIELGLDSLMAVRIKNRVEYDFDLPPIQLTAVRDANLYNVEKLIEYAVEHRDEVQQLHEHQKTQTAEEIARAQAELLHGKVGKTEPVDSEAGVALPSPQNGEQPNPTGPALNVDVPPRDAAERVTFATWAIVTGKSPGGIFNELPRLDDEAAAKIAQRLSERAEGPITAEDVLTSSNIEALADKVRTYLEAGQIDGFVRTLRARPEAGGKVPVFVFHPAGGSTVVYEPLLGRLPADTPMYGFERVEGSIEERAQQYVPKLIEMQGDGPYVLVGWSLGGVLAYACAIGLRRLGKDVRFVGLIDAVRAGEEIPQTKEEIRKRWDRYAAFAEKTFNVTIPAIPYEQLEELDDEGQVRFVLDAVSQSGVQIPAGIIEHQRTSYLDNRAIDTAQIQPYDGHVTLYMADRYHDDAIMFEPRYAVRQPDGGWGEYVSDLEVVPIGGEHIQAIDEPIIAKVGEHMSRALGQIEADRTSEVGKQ
For `CN(C)c1ncnc2c1CCN(C(=O)c1cccnc1)CC2`, the Percent Effect was determined as 61.9%.
As for `CNc1cncc(C2CCCN2C(=O)Cn2c(=O)oc3ccccc32)n1` (centres undefined), the figure is 130%; as for `O=C(NC[C@@H]1C[C@@H]2CN(C(=O)CO)C[C@H]2O1)c1ccsc1`, -53.3%; as for `CN(C)c1ccc(C(=O)NCc2ccc(N3CCOCC3)cc2)cn1`, -1.83%.
With `Cc1ncnc2c1CCN(C(=O)c1cccnc1)CC2`, the Percent Effect turned out to be -18.2%.
As for `Cn1cc(C2CCCN2C(=O)Cn2c(=O)oc3ccccc32)cn1` (centres undefined), the figure is -24.9%.
In the case of `CNC(=O)c1cc2c(nc1NCC(C)C)CCN(S(C)(=O)=O)CC2` it was 51%; in that of `O=C1CC[C@H]2CN(Cc3cccc(F)c3)CC[C@H]2N1CCc1c[nH]cn1`, -22.1%; in that of `CCN(CC)C(=O)c1ccc(CNc2cncc(-n3cccn3)n2)cc1`, -7.79%.
In the case of `CCC(=O)NCC(CC)Oc1cccc(F)c1` (centres undefined) it was -2.34%; in that of `CCn1cc(-c2cc(-c3cc(CC(=O)O)cs3)nc(N)c2C#N)c(C)n1`, -51.8%; in that of `C[C@@H]1C[C@@H]2CCN(C(=O)c3ccncn3)C[C@H]2O1`, -3.96%.
As for `O=C(CC[C@@H]1CCCN2CCCC[C@H]12)NCCc1nc(O)cc(O)n1`, the Percent Effect is -3.34%.
In the case of `O=C(C1CCOCC1)N1C[C@@H]2[C@@H](C1)OCC(=O)N2Cc1ccncc1` it was -12.1%.
As for `CN(CC(N)=O)C(=O)c1cnc(-c2ccc(Cl)s2)s1`, the figure is -171%; as for `CC(Nc1cnn(C)c(=O)c1Cl)c1ccc(F)c(F)c1` (centres undefined), 78.5%.
In the case of `COCCN1CCCC2(CCN(c3ncnc(C)c3C)C2)C1=O` (centres undefined) it was 6.43%.
As for `O=C(Nc1cnccn1)[C@H]1CO[C@H]2CCN(c3ncc(F)cn3)C[C@H]2C1`, the Percent Effect was -40.3%.
Take `CC(C)CN1C(=O)CO[C@@H]2CN(C(=O)C3CCOC3)C[C@H]21` (some centres undefined): the Percent Effect is 12.2%.
In the case of `COCCCNC(=O)c1cn(C(C)(C)C)c2ncccc12` it was 0.73%; in that of `Cn1cc(CN2C[C@@H](NC(=O)c3cscn3)[C@H]3OCCC[C@H]32)cn1`, -41.4%.
As for `N#Cc1c(N2CCN(CC3CCOC3)CC2)nc2ccccn12` (centres undefined), the figure is 5.84%.
As for `CCCN1C[C@H]2CC[C@@H]1CN(C(=O)Cc1c(C)nc(CC)[nH]c1=O)C2`, the Percent Effect amounted to -18.4%.
As for `CS(=O)(=O)N1CCO[C@@H]2CN(C(=O)C3CC(F)(F)C3)C[C@@H]2C1`, the figure is -14.3%.
As for `CCn1ncc(-c2cc(C(F)F)n3nc(CCC(=O)O)nc3n2)c1C`, the figure is 15.6%; as for `CCOc1cc(C)ccc1NS(=O)(=O)c1cc(C)c(C(=O)O)s1`, -26.3%.
As for `O=C(NC1CC1)[C@H]1C[C@H]2OCC[C@H]2N(Cc2cccnc2)C1`, the figure is 1.16%; as for `O=C(NCc1ccccc1)c1nnc2ccc(N3CCOCC3)cc2n1`, 50.8%; as for `CCOc1c(Cl)cccc1NS(=O)(=O)c1cc(C)c(C(=O)O)s1`, -18.8%.
In the case of `Cc1ncc2c(n1)CN(Cc1nc3ccccc3o1)CC2`, the Percent Effect turned out to be -1.34%.
On to `CC(C)Nc1nc2c(cc1C(=O)N(C)C)CCNCC2`, for which the Percent Effect was 0.822%.
In the case of `COCC(=O)NC[C@H]1CC[C@H](c2nnc(-c3cccnc3)o2)CC1` it was 5.07%.
In the case of `O=C(c1ccccc1)N1C[C@@H]2CC[C@H](C1)N(C(=O)CN1CCOCC1)C2` it was -38.5%.
With `Cc1csc2ncc(-c3ccnc(N4CCCC4)n3)c(=O)n12`, the Percent Effect was 137%.
In the case of `O=C(c1ccncc1)N1C[C@@H]2CC[C@H](C1)N(S(=O)(=O)c1cccnc1)C2` it was -25.8%.
As for `Cc1cnc(N2CCC(c3ccncc3)CC2)nc1-c1ccnn1C`, the figure is -33.3%; as for `O[C@@]1(c2ccccn2)CC[C@H]2CN(Cc3cccc(Cl)c3Cl)C[C@H]21`, -48.7%; as for `CN1CCC(NC(=O)c2cc(F)cc(Cl)c2O)C1=O` (centres undefined), 54%.
As to `CCc1noc(CN(CCC2CCCCC2)CC(N)=O)n1`, the Percent Effect was 6.76%.
In the case of `CN(C)C(=O)N[C@@H]1CN(C2CCOCC2)[C@@H]2CCCO[C@@H]21` it was -25.3%.
As for `O=C1CC(c2ccccc2)c2sc(C(=O)O)c(-c3ccccc3)c2N1` (centres undefined), the figure is -32%.
As for `COc1cccc(-c2noc(-c3ccc(NCC(C)C)nc3)n2)c1OC`, the figure is 66%.
On to `N#CCCCS(=O)(=O)N1CCC(CSc2ccccc2)C1` (centres undefined), for which the Percent Effect came to -31.5%.
In the case of `Cc1cccc(CN2CC[C@H]3[C@H]2CCN3C(=O)c2cnn(C)c2)n1` it was 3.27%.
In the case of `CN1CCC(NC(=O)c2cc(Br)cc(Cl)c2O)C1=O` (centres undefined) it was 11.6%; in that of `COc1cnc(N2CC(N3CCOCC3)C2)nc1-c1ccnn1C`, 54.8%; in that of `CNC(=O)CC1CC2(CCN(c3ncccn3)CC2)c2ccccc21` (centres undefined), -25.9%.
For `CCCc1ccc(CN2CCN(C(=O)CC(C)C)[C@@H]3CS(=O)(=O)C[C@@H]32)o1`, the Percent Effect amounted to -12.9%.
As for `CCOc1c(Br)cc(/C=C/c2ncc(C(=O)O)s2)cc1OC`, the figure is -5.74%.
As for `COCC1CCN(C(=O)c2cc(-c3ccco3)nc3c(Cl)cccc23)C1` (centres undefined), the figure is 66.3%.
As for `O=c1ccc2c(n1Cc1ccncc1)CCN(Cc1ccoc1)CC2`, the figure is 6.04%; as for `Nc1nc2c(c(=O)[nH]1)CCN(C(=O)c1cccc3nccnc13)C2`, 2.77%.
As for `Cc1nnc2n1CCN(C(=O)c1cc3cc(F)ccc3[nH]1)C2`, the Percent Effect is -0.338%.
As to `CO[C@H]1CC[C@H]2[C@H]1OCCN2C(=O)c1ccc(C)nc1`, the Percent Effect is -32.1%.
In the case of `CC(C)c1cc(C(=O)N2C[C@H]3CC[C@@H]2CN(Cc2ccccn2)C3)no1` it was -30.6%; in that of `O=C1CC(c2ccc(F)c(F)c2)c2snc(C(=O)O)c2N1` (centres undefined), 68.8%; in that of `COc1cc2nc(NCc3scnc3C)nc(N)c2cc1OC`, 12.1%.
As for `COC(=O)C(C)(C)NC(=O)c1cc2sc(N(C)C)nc2s1`, the Percent Effect worked out at 52.3%.
As for `Cc1noc(CNc2ccc(CC(=O)N3CCSCC3)cc2)n1`, the figure is 70.3%; as for `CN(CC1CCCCC1)C(=O)c1ccc(-n2ncc(C#N)c2N)cc1`, 52.7%; as for `Cn1cncc1-c1nnc([C@H]2CCN(Cc3cccnc3)C2)o1`, -26%.
In the case of `Cc1cc(OCc2cccc(F)c2)ccc1NC(=O)C(C)NC(N)=O` (centres undefined) it was -1.33%; in that of `CN(C)c1ccc(C(=O)N2CCN(CC(C)(C)O)CC2)nn1`, -26.8%.
As for `O=C(Cc1ccccn1)N1CCN2C[C@H](Oc3cccc(F)c3)C[C@H]2C1`, the figure is -20.8%.
Consider `COc1cccc(C(=O)N2CCc3c(nc(N)[nH]c3=O)C2)c1OC`, for which the Percent Effect is -13.9%.
In the case of `CS(=O)(=O)CCCSc1n[nH]c(-c2ccc3c(c2)CCC3)n1` it was 66.3%; in that of `CC/C=C(\C)CN1CCC(CNC(=O)c2ccnc(N)c2)C1` (centres undefined), -25.3%; in that of `CN1CCN(C(=O)c2cnc3c(cnn3C3CCCC3)c2)CC1`, -58.3%.
In the case of `c1csc(-c2noc(CCCN3CCCC3Cn3cccn3)n2)c1` (centres undefined) it was -2.79%; in that of `O=C(c1cn2ccsc2n1)N1CCN(CC2CC2)[C@@H]2CS(=O)(=O)C[C@@H]21`, -4.84%.
As for `O=C(CCc1ccccc1)N1C[C@@H]2CN(Cc3ccoc3)CCO[C@@H]2C1`, the figure is -7.96%; as for `Cn1cc(I)c(C(=O)NCCCn2cc(Br)cn2)n1`, 55%.
Regarding `CC(C)c1nccc([C@@H]2C[C@@H]3CCN(Cc4ccco4)C[C@H]3O2)n1`, the Percent Effect turned out to be -17.2%.
In the case of `CC1CCN(S(=O)(=O)c2cccn(CC(=O)NC3CCCC3)c2=O)CC1` it was 3.17%.
As for `O=C(c1cc2cc(F)ccc2[nH]1)N1CCC(Nc2ccc(F)cc2)CC1`, the figure is 70.6%; as for `Cn1ncc(C(=O)OCC2CCN(c3ccccc3)C2)c1C(F)F` (centres undefined), 11.4%; as for `Cc1cc(CN2CCN(C(=O)C(C)C)[C@@H]3CS(=O)(=O)C[C@@H]32)ccc1F`, -6.06%.
Regarding `Cn1nc(C2CCCN(Cc3ccccc3)C2)c2nccnc21` (centres undefined), the Percent Effect was 3.08%.
For `CNC(=O)CN([C@H]1C[C@H]2CCOC[C@H]2C1)S(=O)(=O)c1ccccc1`, the Percent Effect is -2.79%.
Consider `N#Cc1cccnc1N1CCCC(CO)(CCOc2ccccc2)C1` (centres undefined), for which the Percent Effect was -13.7%.
As for `COc1ccnc(N2C[C@@H]3CC[C@H](C2)N(CC2CC2)C3)n1`, the figure is -40.5%; as for `O=C(OCC1CCN(c2ccccc2)C1)c1cscn1` (centres undefined), 62.9%; as for `CN(Cc1noc(C(C)(C)C)n1)Cc1ccccc1N1CCCCC1`, 1.5%.
As for `Cc1cc2nc(SCC(=O)N3CCCC3)n(C)c(=O)c2[nH]1`, the figure is -2.84%; as for `Cc1ccc(N2C[C@H]3CCC[C@@]3(COc3cccnc3)C2)nn1`, -28.6%.
As for `Cc1cc(CN2CC[C@H]3C(=O)N(c4ccsc4)CCO[C@H]3C2)no1`, the figure is -5.2%; as for `COCCCN1CCC(CNc2nccc(-c3cnn(C)c3)n2)C1` (centres undefined), -31.5%.
Take `COCCNC(=O)[C@@H]1CN(c2ncccn2)C[C@H]2OCC[C@H]21`: the Percent Effect was determined as -43.5%.
For `Cc1ccc(CN2CCCC(c3nn(C)c4nccnc34)C2)s1` (centres undefined), the Percent Effect is 115%.
In the case of `CN(C)c1ncc2c(n1)C1(CCN(Cc3ccccc3)C1)COC2` (centres undefined) it was -6.74%; in that of `Cc1ccc(N2CCO[C@H]3CN(Cc4cc(C)on4)CC[C@H]3C2=O)cn1`, -3.21%.
In the case of `COc1ccc(CN2C[C@@H]3OCC(=O)N(Cc4nccn4C)[C@@H]3C2)cc1` it was -29.9%; in that of `CCc1nc(C2CCCN2C(=O)c2nccnc2N)no1` (centres undefined), 29.6%.
As for `CCS(=O)(=O)N1C[C@H]2CN(Cc3ccc(OC)cc3)C(=O)[C@H]2C1`, the figure is -7.48%; as for `CN(C[C@@H]1CCC[C@@H]2CN(c3ncccn3)C[C@@H]21)C1CC1`, 75.8%; as for `CCOCC(=O)N1C[C@@H]2CC[C@H](C1)N(Cc1ccccn1)C2=O`, -4.9%.
With `COCCN1CCc2cc(C(=O)NC(C)C)c(NCC3CC3)nc2CC1`, the Percent Effect was 45.7%.
In the case of `O=S1(=O)C[C@@H]2[C@H](C1)N(Cc1ncc[nH]1)CCN2C/C=C/c1ccccc1` it was 5.07%.
In the case of `c1ccc(CCCN2CC[C@H](c3nnc(-c4ccccc4)o3)C2)cc1` it was 96.4%.
As for `CC(C)c1cc(C(=O)N2CCN(CC3CC3)[C@@H]3CS(=O)(=O)C[C@@H]32)on1`, the figure is -6.23%.
Turning to `Cc1ccc(S(=O)(=O)n2ccn(C(=O)COc3ccccc3)c2=O)cc1`, the Percent Effect is -1%.
As for `COCCN1C[C@@H]2CN(c3ncccn3)C[C@@H]2C1=O`, the figure is 54.8%; as for `CCC(CC)CN1C[C@@H]2OCCN(Cc3cnn(C)c3)[C@@H]2C1`, -3.42%; as for `COc1ccccc1N1CCC(CNS(=O)(=O)c2c(C)nn(C)c2C)C1` (centres undefined), 0.665%.
As for `Cn1ccc(C(=O)NC2CCN(c3ncccn3)CC2)cc1=O`, the figure is 71.3%; as for `CN(C)C(=O)CN1C[C@@H]2CC[C@H](C1)N(Cc1ccccc1C#N)C2`, 6.99%.
As for `Cc1ccc(C(=O)N2CCO[C@H]3[C@H](OCC4CCOCC4)CC[C@@H]32)o1`, the figure is -6.47%; as for `O=C(c1cnn2ccccc12)N1CCCC(OCc2ccccn2)C1` (centres undefined), -9.11%.
As to `CCc1ccccc1CN1CCN(Cc2ncc[nH]2)[C@H]2CS(=O)(=O)C[C@H]21`, the Percent Effect turned out to be -16.6%.

(Values after ChEMBL document CHEMBL3988442, “University of Dundee, Small-Polar-MMV Screening Library” (2021).)
